These results are taken from PubChem BioAssay (EPA / NIEHS).

Inconclusive results are not listed. The source made the active and inactive calls. The calls were made as follows: active = hit-call score of the fitted dose curve at least 0.9, where 1 is the maximum; inconclusive = response in the unintended direction; inactive = score below 0.9.

human Adenosine A1 Receptor (AdoRA1), ADORA1 (gene 134), sequence (P30542 whole entry, looked up): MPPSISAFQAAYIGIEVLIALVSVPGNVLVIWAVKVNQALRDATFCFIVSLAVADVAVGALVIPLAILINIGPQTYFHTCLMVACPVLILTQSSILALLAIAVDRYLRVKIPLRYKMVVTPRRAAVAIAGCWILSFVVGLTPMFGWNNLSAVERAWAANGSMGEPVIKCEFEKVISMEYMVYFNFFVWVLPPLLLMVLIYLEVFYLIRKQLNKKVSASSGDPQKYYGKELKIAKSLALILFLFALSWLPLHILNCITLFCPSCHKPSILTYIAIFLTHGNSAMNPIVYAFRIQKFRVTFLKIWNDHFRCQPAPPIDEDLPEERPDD
guinea pig Leukotriene D4 Receptor (LTD4), CYSLTR1 (gene 100135514), sequence (Q2NNR5 whole entry, looked up): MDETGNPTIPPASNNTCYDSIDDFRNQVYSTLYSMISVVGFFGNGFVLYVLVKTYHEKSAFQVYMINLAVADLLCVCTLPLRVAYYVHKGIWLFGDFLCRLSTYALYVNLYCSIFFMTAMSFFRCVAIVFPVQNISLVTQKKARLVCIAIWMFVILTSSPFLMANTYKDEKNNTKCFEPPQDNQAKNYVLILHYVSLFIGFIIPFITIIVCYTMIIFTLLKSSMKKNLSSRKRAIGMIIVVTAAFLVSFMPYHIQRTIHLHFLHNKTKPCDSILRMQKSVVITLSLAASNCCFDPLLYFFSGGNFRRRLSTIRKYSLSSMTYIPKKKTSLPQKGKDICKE
human Adenosine A2a Receptor (AdoRA2a), ADORA2A (gene 135), sequence (P29274 whole entry, looked up): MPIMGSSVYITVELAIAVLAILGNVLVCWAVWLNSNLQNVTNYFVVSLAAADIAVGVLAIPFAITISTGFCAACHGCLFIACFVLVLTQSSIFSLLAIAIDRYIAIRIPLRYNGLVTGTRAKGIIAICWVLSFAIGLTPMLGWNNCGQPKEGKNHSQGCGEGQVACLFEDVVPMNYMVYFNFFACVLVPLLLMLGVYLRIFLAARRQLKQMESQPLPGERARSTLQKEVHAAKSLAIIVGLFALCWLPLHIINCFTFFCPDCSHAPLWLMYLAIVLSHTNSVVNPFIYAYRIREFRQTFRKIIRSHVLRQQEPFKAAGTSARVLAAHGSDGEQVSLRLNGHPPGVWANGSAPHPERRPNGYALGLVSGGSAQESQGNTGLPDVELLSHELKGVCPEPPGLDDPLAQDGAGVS
sheep Cyclooxygenase-1 (Cox1), PTGS1 (gene 443551), sequence (P05979 whole entry, looked up): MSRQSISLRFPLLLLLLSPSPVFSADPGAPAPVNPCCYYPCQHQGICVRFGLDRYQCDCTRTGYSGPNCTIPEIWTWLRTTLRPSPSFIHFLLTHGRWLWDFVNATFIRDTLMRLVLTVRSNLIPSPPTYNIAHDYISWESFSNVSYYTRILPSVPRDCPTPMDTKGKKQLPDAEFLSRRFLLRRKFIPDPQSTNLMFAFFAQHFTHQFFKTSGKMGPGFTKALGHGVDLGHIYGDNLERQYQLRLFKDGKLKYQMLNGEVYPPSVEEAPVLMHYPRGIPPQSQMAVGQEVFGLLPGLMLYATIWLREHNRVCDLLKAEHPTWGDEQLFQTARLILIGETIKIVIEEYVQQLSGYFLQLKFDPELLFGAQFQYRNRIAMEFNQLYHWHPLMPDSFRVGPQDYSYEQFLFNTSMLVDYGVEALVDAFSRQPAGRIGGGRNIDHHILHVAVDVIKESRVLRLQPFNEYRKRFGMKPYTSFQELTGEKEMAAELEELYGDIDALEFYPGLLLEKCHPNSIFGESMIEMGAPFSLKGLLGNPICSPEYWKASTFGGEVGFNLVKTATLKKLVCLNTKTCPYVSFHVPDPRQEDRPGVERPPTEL

The first test addresses sheep Cyclooxygenase-1 (Cox1), PTGS1 (gene 443551) (UniProt P05979). Briefly: NVS_ENZ_oCOX1: NovaScreen (NVS) Enzymatic Assay for sheep Cyclooxygenase-1 (Cox1) (AID 2283239).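 Also: actives reduce cyclooxygenase activity so potencies are for inhibitors.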 In short, it runs like this: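 Native ovine seminal vesicle protein serves as enzyme source in this biochemical assay. Colorimetric signal is recorded 0.66 h after chemical addition, and decreases versus the DMSO control define activity.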
Consider `O=[N+]([O-])c1cccc2ccccc12`, for which the call was inactive.
As to `CN(C)CCN(C)C`, the molecule was called inactive.
As for `C=CC(=O)NC(C)(C)CC(C)=O`, the AC50 was 21.4 µM (active).
For the molecule `c1ccc2sc(SNC3CCCCC3)nc2c1`, the result was inactive.
On the same count and under the same terms, in the case of `Nc1ncn[nH]1` it was “inactive”.
For `N#CCCC(Br)(C#N)CBr` (stereo unspecified), the AC50 is 4.04 µM (active).
Regarding `CC(C)(C)c1ccccc1O`, the molecule was called inactive.
In the case of `[Cl][Sn]([c]1ccccc1)([c]1ccccc1)[c]1ccccc1`, the result was inactive.

Another test has as its system rat Monoamine Oxidase, MAO-A, Central (MAOAC), gene 29253. Briefly: NVS_ENZ_rMAOAC: NovaScreen (NVS) Enzymatic Assay for rat Monoamine Oxidase, MAO-A, Central (MAOAC) (AID 2283243).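 Also: potency refers to inhibition seen as signal drop below DMSO baseline.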 The protocol: NVS_ENZ_rMAOAC is a biochemical, single-readout assay that uses extracted gene-proteins from Rat brain in a tissue-based cell-free assay. Measurements were taken 1.5 hours after chemical dosing in a 96-well plate.NVS_ENZ_rMAOAC is one of one assay component(s) measured or calculated from the NVS_ENZ_rMAOAC assay. It is designed to make measurements of enzyme activity, a form of enzyme reporter, as detected with scintillation counting signals by Lysate-based radiodetection technology.Data from the assay component NVS_ENZ_rMAOAC was analyzed into 1 assay endpoint. This assay endpoint, NVS_ENZ_rMAOAC, was analyzed in the positive analysis fitting direction relative to DMSO as the negative control and baseline of activity. Using a type of enzyme reporter, loss-of-signal activity can be used to understand changes in the enzymatic activity as they relate to the gene Maoa. Furthermore, this assay endpoint can be referred to as a primary readout, because this assay has produced multiple assay endpoints where this one serves a enzymatic activity function. To generalize the intended target to other relatable targets, this assay endpoint is annotated to the oxidoreductase intended target family, where the subfamily is monoamine oxidase.
Binding assays used specific radioligands (tritiated, iodinated) with non-radioactive competitive displacement ligands in agonist or antagonist protocols (as indicated) and various reference compounds and inhibitors to titrate specific binding to receptors and transporters. Most enzyme assays (CYPs, kinases, phosphatases, proteases, HDACs) used recombinant protein and specific substrates (fluorescence mostly, some colorimetric and radioactive) and inhibitors, followed by a biochemical separation of substrate and product. All assays for the biochemical HTS were initially run in duplicate at a single concentration (10 uM for CYP450 assays and 25 uM for all others). […] Each assay was run with positive and negative controls, and concurrent controls on every plate. The follow-up (secondary) screen tested active chemical-pairs in concentration series, as well as a few additional assays not tested in the primary screen, some selected negative inactives, and several cases re-run in the concentration series for confirmatory purposes.
Regarding `O=C1C=CC(=O)c2ccccc21`, the AC50 was 25 µM (active).
For `OC(Cc1ccccc1Cl)(Cn1cncn1)C1(Cl)CC1` (stereo unspecified), the call was inactive.
As for `Oc1c(Cl)cc(Cl)cc1Cl`, the molecule was called inactive.
In the case of `Oc1ccc(Cc2ccc(O)cc2)cc1`, the AC50 was 25 µM (active).
With `Oc1cccc(-c2ccccc2)c1`, the AC50 was 10.9 µM (active).

The next test deals with guinea pig Leukotriene D4 Receptor (LTD4), CYSLTR1 (gene 100135514) (UniProt Q2NNR5). Briefly: NVS_GPCR_gLTD4: NovaScreen (NVS) G Protein-Coupled Receptor Assay for guinea pig Leukotriene D4 Receptor (LTD4) (AID 2283248). In outline:
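Guinea pig lung membrane preparation; bound radioligand measured by filter scintillation after 1 h, loss of signal versus DMSO marking displacement. Compounds tested at 25 uM in duplicate, hits retested to max 50 uM.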
On to `CCCCOC(C)=O`, for which the result was inactive.
Regarding `CCOC(=O)CC(=O)CCl`, the molecule was called inactive.
For `O=C(O)C1(c2ccc3c(c2)OC[C@H](Cc2ccc(-c4ccccc4)cc2)[C@H]3O)CCCC1`, the molecule was classed as inactive.
For the molecule `CCN(N=O)C(N)=O`, the molecule was called inactive.

For another test, the target named is guinea pig Opioid, Kappa 1 Receptor (OpiateK), OPRK1 (gene 100135587) (UniProt P41144). As to the kind of experiment: NVS_GPCR_gOpiateK: NovaScreen (NVS) G Protein-Coupled Receptor Assay for guinea pig Opioid, Kappa 1 Receptor (OpiateK) (AID 2283252).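 Also: active means reduced radioligand binding relative to DMSO.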 In outline: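 Cell-free tissue prep: guinea pig cerebellar membranes, radioligand displacement, 2 h incubation. Readout: filtration plus scintillation counting. Primary single-point 25 uM duplicate; actives retested in concentration series; DMSO negative control.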
guinea pig Opioid, Kappa 1 Receptor (OpiateK), OPRK1 (gene 100135587), sequence (P41144 whole entry, looked up): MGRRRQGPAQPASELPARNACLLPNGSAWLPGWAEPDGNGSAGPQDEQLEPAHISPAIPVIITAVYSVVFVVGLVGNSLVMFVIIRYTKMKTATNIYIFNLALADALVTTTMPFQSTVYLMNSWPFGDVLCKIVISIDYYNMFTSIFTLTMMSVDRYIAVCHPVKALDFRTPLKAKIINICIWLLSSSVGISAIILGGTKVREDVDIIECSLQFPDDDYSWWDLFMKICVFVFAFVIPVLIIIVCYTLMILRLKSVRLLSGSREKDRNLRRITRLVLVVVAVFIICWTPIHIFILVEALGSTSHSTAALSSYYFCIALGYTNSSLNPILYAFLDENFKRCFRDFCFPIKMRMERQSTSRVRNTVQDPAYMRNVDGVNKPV
With `O=C1C=CC(=O)c2ccccc21`, the AC50 is 37.8 µM (active).
Consider `O=C1C[C@@H]2OCC=C3CN4CC[C@]56c7ccccc7N1[C@H]5[C@H]2[C@H]3C[C@H]46`, for which the molecule was called inactive.
Regarding `N#CCCC(Br)(C#N)CBr` (stereo unspecified), the molecule was classed as inactive.

Another test deals with human Adenosine A1 Receptor (AdoRA1), ADORA1 (gene 134) (UniProt P30542). As to the kind of experiment: NVS_GPCR_hAdoRA1: NovaScreen (NVS) G Protein-Coupled Receptor Assay for human Adenosine A1 Receptor (AdoRA1) (AID 2283254). In outline:
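Radioligand binding was run on human cortical membranes, cell-free, with filter-based scintillation counting 1 h after dosing. The primary screen was duplicate at 25 uM, followed by concentration series. Signal loss versus DMSO was fitted positive-direction.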
On to `Cc1cc(C(C)(C)c2ccc(O)c(C)c2)ccc1O`, for which the AC50 is 8.39 µM (active).
As for `CCCCOC(C)=O`, the molecule was classed as inactive.
`Cc1ccccc1OP(=O)(Oc1ccccc1C)Oc1ccccc1C`: the molecule was classed as inactive.

In a further test the target is human Adenosine A2a Receptor (AdoRA2a), ADORA2A (gene 135) (UniProt P29274). As to the kind of experiment: NVS_GPCR_hAdoRA2a: NovaScreen (NVS) G Protein-Coupled Receptor Assay for human Adenosine A2a Receptor (AdoRA2a) (AID 2283256). In short, it runs like this:
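Compounds screened in duplicate at 25 uM, with actives followed up in concentration series, for displacement of a radioligand from HEK293-derived receptor protein. Bound counts read by filter scintillation at 1.5 hours, DMSO as baseline.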
As for `Cc1cc(C(C)(C)c2ccc(O)c(C)c2)ccc1O`, the outcome was inactive.
On to `Cc1cccc(OP(=O)(Oc2cccc(C)c2)Oc2cccc(C)c2)c1`, for which the molecule was called inactive.
Same read-out and setting: in the case of `[Cl][Sn]([c]1ccccc1)([c]1ccccc1)[c]1ccccc1` it was “inactive”.

Broadly, the AC50 is the concentration at which the activity in the assay is half-maximal.
